According to PubChem BioAssay (NCATS):
Several values for one entry are separate records, joined by “and”; a condition that tells them apart may be missing. Equal entries are not always repeated. Inconclusive results are not listed. Activity calls are given as the source filed them. The call rests on the fitted dose curve; in most records, active means well fitted curve in the direction sought with a large enough effect; inconclusive means small, poorly fitted or top-dose-only effect, or another doubt; inactive means no such curve, though single readings can be large; an effect the other way counts as inactive or inconclusive.

Assay: qHTS of pediatric cancer cell lines to identify multiple opportunities for drug repurposing: Confirmatory screen for LAN-5 cells (AID 1347113); further: nearly all actives have a fitted effect of over 65% in size
Settings: LAN-5 neuroblastoma cell viability; series mostly up to 45.9 µM; activity change, negative = cytotoxicity: at the top concentration
Method in brief: (§1)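 Viability after 48 h compound treatment at 37C, 500-1,000 cells/well, read as ATP luminescence with CellTiter-Glo. Primary screens used 11-point (MIPE, 0.78 nM-46 µM) or 8-point (NPC, 0.59 nM-46 µM) final concentrations; follow-up screens used 11-point dilutions.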
On the % scale 0 is the no-effect control and ±100 the full control effect; potency means the concentration at half of the fitted maximal effect.

Structure (SMILES)	Potency	activity change, negative = cytotoxicity
CN(C)C(=S)SSC(=S)N(C)C	185 nM (active)	–
CC1Sc2c(C(=O)O)c(=O)c3cc(F)c(N4CCNCC4)cc3n21 (stereo unspecified)	–	7.12% (inactive)
Cc1ccc([N+](=O)[O-])[c]2c1[O][Hg]2	2930 nM (active)	–
C[C@@H]1O[C@@H](O[C@@H]2C=C3CC[C@@H]4[C@H](CC[C@]5(C)[C@@H](c6ccc(=O)oc6)CC[C@]45O)[C@@]3(C)CC2)[C@H](O)[C@H](O)[C@H]1O	58.5 nM (active)	–
CCCCCCCCCCCC[N+](C)(C)CCOc1ccccc1	14700 nM (active)	–
O=C(O)Cc1ccccc1	–	-27.9% (inactive)
CN1[C@@H]2CC[C@H]1CC(OC(=O)c1cc(Cl)cc(Cl)c1)C2 (stereo partly specified)	–	-21.9% (inactive)
CC[n+]1c(-c2ccccc2)c2cc(N)ccc2c2ccc(N)cc21	928 nM (active)	–
CCCCCCCCC(=O)NCc1ccc(O)c(OC)c1	–	-32.2% (inactive)
COc1ccc2c(C(=O)c3ccc(Cl)cc3)c(C)n(CC(=O)O)c2c1	–	16.7% (inactive)
CCc1ccc(C2CCNCC2)cc1	–	14.3% (inactive)
C[C@@H]1C[C@@H]([C@H](O)CC2CC(=O)NC(=O)C2)C(=O)[C@@H](C)C1	928 nM (active) and 2.61 µM (active)	–
ClC1=C(Cl)C2(Cl)C(CBr)CC1(Cl)C2(Cl)Cl (stereo unspecified)	–	9.65% (inactive)

Assay: qHTS of pediatric cancer cell lines to identify multiple opportunities for drug repurposing: Confirmatory screen for DAOY cells (AID 1347114); further: nearly all actives have a fitted effect of over 65% in size
Settings: DAOY medulloblastoma cells viability, cytotoxicity qHTS; series mostly up to 45.9 µM; activity change, negative = cytotoxic: at the top concentration
Method in brief: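 Viability measured as metabolically active cells via CellTiter-Glo luminescence following 48 hours of compound exposure, 11-point dilutions in confirmatory testing. 500-1,000 cells/well plated 5 hours before dosing; controls were DMSO and 2.3 µM bortezomib.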

Structure (SMILES)	Potency	activity change, negative = cytotoxic
Cc1ccc([N+](=O)[O-])[c]2c1[O][Hg]2	5220 nM (active)	–
CCCCCCCCCCCC[N+](C)(C)CCOc1ccccc1	18500 nM (active)	–
O=C(O)Cc1ccccc1	–	-18.5% (inactive)
CC[n+]1c(-c2ccccc2)c2cc(N)ccc2c2ccc(N)cc21	13100 nM (active)	–
COc1ccc(C(=O)N2CCCC2=O)cc1	–	1.06% (inactive)
CCCCCCCCC(=O)NCc1ccc(O)c(OC)c1	–	-7.3% (inactive)
COc1ccc2c(C(=O)c3ccc(Cl)cc3)c(C)n(CC(=O)O)c2c1	–	-13.8% (inactive)
CCc1ccc(C2CCNCC2)cc1	–	-2.88% (inactive)
COC(=O)C1=CCCN(C)C1	–	0.0478% (inactive)
C[C@@H]1C[C@@H]([C@H](O)CC2CC(=O)NC(=O)C2)C(=O)[C@@H](C)C1	–	-22.2% (inactive)
ClC1=C(Cl)C2(Cl)C(CBr)CC1(Cl)C2(Cl)Cl (stereo unspecified)	–	-14.3% (inactive)

Assay: qHTS of pediatric cancer cell lines to identify multiple opportunities for drug repurposing: Confirmatory screen for NB-EBc1 cells (AID 1347115);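 further: cells exposed to compound for 48 h before the viability read; nearly all actives have a fitted effect of over 45% in size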
Settings: NB-EBc1 neuroblastoma cells, viability (cytotoxicity); series mostly up to 45.9 µM; activity change, negative = cytotoxic: at the top concentration
Method in brief: as §1

Structure (SMILES)	Potency	activity change, negative = cytotoxic
CN(C)C(=S)SSC(=S)N(C)C	928 nM (active)	–
CC1Sc2c(C(=O)O)c(=O)c3cc(F)c(N4CCNCC4)cc3n21 (stereo unspecified)	–	4.41% (inactive)
Cc1ccc([N+](=O)[O-])[c]2c1[O][Hg]2	2930 nM (active)	–
C[C@@H]1O[C@@H](O[C@@H]2C=C3CC[C@@H]4[C@H](CC[C@]5(C)[C@@H](c6ccc(=O)oc6)CC[C@]45O)[C@@]3(C)CC2)[C@H](O)[C@H](O)[C@H]1O	29.3 nM (active)	–
O=C(O)Cc1ccccc1	–	-2.93% (inactive)
CN1[C@@H]2CC[C@H]1CC(OC(=O)c1cc(Cl)cc(Cl)c1)C2 (stereo partly specified)	–	-8.99% (inactive)
CC[n+]1c(-c2ccccc2)c2cc(N)ccc2c2ccc(N)cc21	5220 nM (active)	–
CCCCCCCCC(=O)NCc1ccc(O)c(OC)c1	–	-6.04% (inactive)
COc1ccc2c(C(=O)c3ccc(Cl)cc3)c(C)n(CC(=O)O)c2c1	–	0.417% (inactive)
CCc1ccc(C2CCNCC2)cc1	–	-4.59% (inactive)
COC(=O)C1=CCCN(C)C1	–	6.54% (inactive)
ClC1=C(Cl)C2(Cl)C(CBr)CC1(Cl)C2(Cl)Cl (stereo unspecified)	–	0.0491% (inactive)
